# PMC8769072, “Proteome‐scale mapping of binding sites in the unstructured regions of the human proteome” (Molecular Systems Biology, 2022)
# What was measured:
# [1] = target: MAP1LC3A 2-121, Q9H492
# [2] = target: NEDD4 890-928, P46934
# [3] = target: YAP1 169-207, P46937
# [4] = target: MAP1LC3B 2-119, Q9GZQ8
# Sequence of YAP1 169-207, P46937 (P46937 169-207): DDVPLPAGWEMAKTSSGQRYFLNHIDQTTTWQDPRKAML
# Sequence of NEDD4 890-928, P46934 (P46934 890-928): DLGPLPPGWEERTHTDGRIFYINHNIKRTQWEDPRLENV
binder,measurement,setting,value
"VPAFEVLEISPQEVSS [MS4A2, Q01362]",selected by phage display,[1],confidence 2 (active)
"ADLPPPYSPTPQGPAQ [CYYR1, Q96J86]",selected by phage display,[2],confidence 2 (active)
same,selected by phage display,[3],confidence 3 (active)
"SEGTDNGDLPSYVSAF [RINT1, Q6NUQ1]",selected by phage display,[2],confidence 2 (active)
"TSPIADFPAPPPYSAV [SYNPO2, Q9UMS6]",selected by phage display,[2],confidence 4 (active)
"AEESFTTLNVDIRNHQ [USP9X, Q93008]",selected by phage display,[1],confidence 2 (active)
"EDSLPPYKLKLDLTKL [TMEM59L, Q9UK28]",selected by phage display,[2],confidence 2 (active)
same,selected by phage display,[3],confidence 4 (active)
"PHSHDWVWLGNEVELL [TMEM132B, Q14DG7]",selected by phage display,[4],confidence 2 (active)
"RLSISLPSYESLTGLD [TMEM51, Q9NW97]",selected by phage display,[2],confidence 2 (active)
"ALPPYSNAGDLYSEPV [EGR3, Q06889]",selected by phage display,[2],confidence 2 (active)
"LNVSSREEAFTDLSLA [USP35, Q9P2H5]",selected by phage display,[1],confidence 3 (active)
EPGWVVLDQPDAAAHL,selected by phage display,[4],confidence 4 (active)
"WTDLASIFGSNKDLMG [NLRP2, Q9NX02]",selected by phage display,[1],confidence 3 (active)
"LPEGFQLLQIDAEGEA [TRMT10B, Q6PF06]",selected by phage display,[1],confidence 2 (active)
"AGHQLGLEADGHWGLL [ZNF469, Q96JG9]",selected by phage display,[4],confidence 3 (active)
"PPPQYIHPNSINVDGN [PRDM4, Q9UKN5]",selected by phage display,[2],confidence 2 (active)
"KPIKENIEESYVHLDI [FRYL, O94915]",selected by phage display,[4],confidence 3 (active)
"VPFTELVVQSITPHQS [BMP2K, Q9NSY1]",selected by phage display,[1],confidence 3 (active)
"EDGYTQLHFDSQSNTR [CLEC7A, Q9BXN2]",selected by phage display,[4],confidence 2 (active)
"TSSSLAYPPPPSYPSP [EGR2, P11161]",selected by phage display,[2],confidence 3 (active)
"ALPEPPPPYEFSASSA [N4BP3, O15049]",selected by phage display,[2],confidence 3 (active)
"DSWEIIEGLKIGQTNV [OSBPL6, Q9BZF3]",selected by phage display,[4],confidence 3 (active)
"LAGGPAVGGLPPYATF [OTUD7B, Q6GQQ9]",selected by phage display,[2],confidence 2 (active)
"QAVTHDNEWEMLSPQP [PRUNE2, Q8WUY3]",selected by phage display,[4],confidence 4 (active)
"LPSYPVAPTSRASPSP [CCDC87, Q9NVE4]",selected by phage display,[2],confidence 3 (active)
"EYEIIETIGNGAYGVV [MAPK7, Q13164]",selected by phage display,[4],confidence 2 (active)
"MARRYDELPHYPGIVD [MEIS3, Q99687]",selected by phage display,[2],confidence 3 (active)
"DKNDYLPLYSSSTKVK [ZNF148, Q9UQR1]",selected by phage display,[2],confidence 2 (active)
"ASERPPTYAELVPRVP [SH2D3A, Q9BRG2]",selected by phage display,[2],confidence 3 (active)
"FLPPYPPQEANRSITS [VPS37A, Q8NEZ2]",selected by phage display,[2],confidence 3 (active)
"AVQVPESFEHLPPLPE [ATF7IP2, Q5U623]",selected by phage display,[1],confidence 4 (active)
"DIGGFTLLDGKLVLLG [RASAL3, Q86YV0]",selected by phage display,[4],confidence 4 (active)
"GSPPSYSEALLDQRPA [LDLRAD3, Q86YD5]",selected by phage display,[2],confidence 3 (active)
"DLPAYTSPTNFPAVLS [ABCA2, Q9BZC7]",selected by phage display,[2],confidence 3 (active)
"LEAEVDFTVIGDYHGS [EPB41L1, Q9H4G0]",selected by phage display,[1],confidence 2 (active)
"LANVIAPPPPPYTPNP [PROSER1, Q86XN7]",selected by phage display,[2],confidence 2 (active)
"APELWTELTGLAASSE [KIFC2, Q96AC6]",selected by phage display,[1],confidence 3 (active)
"NSTPPPYERTRLSPPR [RBM14, Q96PK6]",selected by phage display,[2],confidence 3 (active)
"HVRDAIRSYTEDWAIV [DOCK7, Q96N67]",selected by phage display,[4],confidence 2 (active)
"QEEWALLDPSQKNLYR [ZNF878, C9JN71]",selected by phage display,[4],confidence 2 (active)
"QSNADALPPDYSVVRG [LYPD5, Q6UWN5]",selected by phage display,[2],confidence 2 (active)
"SPPDYLQTVSHPEVYR [SH3D21, A4FU49]",selected by phage display,[2],confidence 3 (active)
"ASPQGEWTILELETQH [KIAA1107, Q9UPP5]",selected by phage display,[1],confidence 3 (active)
"KPPPYLRNLSSDDANV [UBE2L6, O14933]",selected by phage display,[2],confidence 2 (active)
"DLNSQDRVDHEEWEMV [STBD1, O95210]",selected by phage display,[1],confidence 4 (active)
"DSWGIIAEPRQSAFSN [IRS4, O14654]",selected by phage display,[1],confidence 4 (active)
"MAMSNGNNDFVVLSNS [DISP1, Q96F81]",selected by phage display,[4],confidence 2 (active)
"DAGLGFVDLTDLTDHQ [PEG3, Q9GZU2]",selected by phage display,[1],confidence 3 (active)
"TAPPPYSPSPNPYQTA [FAM168A, Q92567]",selected by phage display,[2],confidence 3 (active)
"DQRLPPYPYSSPSLVL [CRTC2, Q53ET0]",selected by phage display,[2],confidence 4 (active)
same,selected by phage display,[3],confidence 3 (active)
"PPAPLAHSDDYVHISL [TSC1, Q92574]",selected by phage display,[4],confidence 2 (active)
"GNSGFQLLDLVHEEGE [SLC7A6OS, Q96CW6]",selected by phage display,[1],confidence 2 (active)
"WEVVTSAIPRGAWHGA [ZNF419, Q96HQ0]",selected by phage display,[1],confidence 2 (active)
"SLEPPSPFELLEPPTS [MAP1S, Q66K74]",selected by phage display,[1],confidence 3 (active)
"EPWAQLEASDIHTAAA [WDR90, Q96KV7]",selected by phage display,[1],confidence 3 (active)
same,selected by phage display,[4],confidence 4 (active)
"ATTHYHTYLPPPYPGS [RUNX2, Q13950]",selected by phage display,[2],confidence 2 (active)
"ASDPPPPYSDFHPNNQ [ABRAXAS2, Q15018]",selected by phage display,[2],confidence 3 (active)
VDNRESSENWEIIRED,selected by phage display,[4],confidence 2 (active)
"YLSEGFGYGMPPLYPQ [NFATC4, Q14934]",selected by phage display,[2],confidence 2 (active)
"HDEAWMVLKQVHDTNM [SV2A, Q7L0J3]",selected by phage display,[4],confidence 3 (active)
"NLPVGYPPQYPPTAFQ [PLSCR1, O15162]",selected by phage display,[2],confidence 2 (active)
"TAPPTYTETLSTAPLA [SYNPO, Q8N3V7]",selected by phage display,[2],confidence 3 (active)
